The test system of assay [1] is XIP peptide (Xip251-270) binding. Nature of the assay: small-molecule binders of XIP peptide, primary screen, biochemical, small-molecule microarray, fluorescence 635/667 nm, 0.1 µg/mL protein (AID 1182). The note with it: fluorescent protein binding, 635 nm, higher = more signal, called active from +8 up or from −8 down.
For another assay, the system named is XIP peptide (Xip251-270). Nature of the assay: small-molecule binders of XIP peptide, primary screen, biochemical, small-molecule microarray, fluorescence 635/667 nm, 0.5 µg/mL protein (AID 1183). The settings on record: small-molecule microarray binding, fluorescence 635 nm; higher = more signal.
A short description of assay [2]: Plasmodium falciparum growth inhibition, primary screen, strain 3D7, DAPI fluorescence, 100 nL (AID 1184).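 Note: parasites grown inside human red blood cells in medium with human serum.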 The note with it: P. falciparum 3D7 growth, 3 d, higher = more signal.
The target in assay [3] is Homeobox protein Hox-A13 (Mus musculus) (UniProt Q62424). Nature of the assay: inhibitors of HoxA13-DNA binding, primary screen, biochemical, fluorescence polarization, labeled oligonucleotide (AID 1185). The settings on record: 15 min, higher = more signal, called active from +8 up or from −8 down. Background: In fluorescence polarisation assays a small probe gives low polarisation when free and higher when bound to something large.

A short description of assay [4]: inhibitors of hydroxyurea-induced Chk1 phosphorylation, primary screen, imaging, HeLa, phospho-Chk1 antibody, percent positive cells (AID 1186). The settings on record: hydroxyurea-induced phospho-Chk1 immunofluorescence imaging, higher = more signal.
The nature of assay [5]: inhibitors of hydroxyurea-induced Chk1 phosphorylation, primary screen, imaging, HeLa, phospho-Chk1 nuclear intensity (AID 1187). The settings on record: hydroxyurea-induced phospho-Chk1 immunofluorescence imaging, higher = more signal.

Calls of active or inactive are those of the source. Unless noted, the rule behind the calls is not given here.

Sequence of Homeobox protein Hox-A13 (Mus musculus) (Q62424 whole entry, looked up): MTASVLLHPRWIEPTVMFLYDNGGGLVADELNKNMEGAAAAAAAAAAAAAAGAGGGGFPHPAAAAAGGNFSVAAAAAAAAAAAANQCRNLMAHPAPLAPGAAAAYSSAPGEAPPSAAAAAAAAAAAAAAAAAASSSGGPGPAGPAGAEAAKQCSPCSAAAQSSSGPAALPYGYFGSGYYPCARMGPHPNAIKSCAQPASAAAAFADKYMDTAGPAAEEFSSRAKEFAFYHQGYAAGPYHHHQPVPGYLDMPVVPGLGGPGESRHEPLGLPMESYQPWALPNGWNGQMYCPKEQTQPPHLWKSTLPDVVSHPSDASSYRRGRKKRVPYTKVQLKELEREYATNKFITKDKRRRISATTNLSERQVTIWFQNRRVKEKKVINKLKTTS

With `C=CCOC(=O)[C@H]1[C@@H]2C(=O)O[C@@H](c3ccccc3)[C@@H](c3ccccc3)N2[C@@H](c2ccc(OCCOC(=O)[C@H]3C[C@H]4C(=O)N5CCC[C@H]5C(=O)N4[C@H]3c3ccc(O)cc3)cc2)[C@]12C(=O)Nc1ccc(I)cc12`, the composite z-score is 2.85 (inactive) in assay [1] and 0.84 in the assay with XIP peptide (Xip251-270). Besides, the z-score in assay [2] is -1.28; in assay [3] it was 0.622 (inactive); in assay [4] it was -0.187 (inactive); in assay [5], 0.366 (inactive).
Consider `COCC(=C=CC[C@@H](O)c1ccccc1OCCO)C[C@@H](O)c1cc(Cl)cc(Cl)c1O`, for which the composite z-score in assay [1] was 0.589 (inactive); in the assay with XIP peptide (Xip251-270) it was 0.682. In addition, the z-score in assay [2] was -1.84; in assay [3], -3.71 (inactive); in assay [4], 0.161 (inactive); in assay [5], 0.377 (inactive).
`O=C1[C@H]2C=C(Br)[C@H](C[C@@H]2OCCCCO)[C@@]12CO2`: the figures for the composite z-score (in assay [1]; in the assay with XIP peptide (Xip251-270)) were 0.091 (inactive) and 0.141, respectively. Further, the z-score in assay [2] was -0.234; in assay [3], -1.71 (inactive); in assay [4] it was -0.0513 (inactive); in assay [5], -0.265 (inactive).
As to `COCCCNC(=O)[C@@]1(Cc2ccccc2N=[N+]=[N-])N=C(c2ccc(OCCCO)cc2)O[C@H]1c1ccccc1N=[N+]=[N-]`, the figures for the composite z-score (in assay [1]; with XIP peptide (Xip251-270)) were 0.0041 (inactive) and 0.771, respectively. The z-score is -2.43 in assay [2], -2.81 (inactive) in assay [3], -0.559 (inactive) in assay [4] and -0.225 (inactive) in assay [5].
For `[N-]=[N+]=Nc1ccccc1C[C@]1(C(N)=O)N=C(c2ccc(OCCCO)cc2)O[C@H]1c1ccccc1`, the composite z-score in assay [1] is -0.254 (inactive); in the assay with XIP peptide (Xip251-270), 0.537. Moreover, the z-score in assay [2] is -0.98; in assay [3], -7.09 (inactive); in assay [4] it was 0.0195 (inactive); in assay [5], -0.54 (inactive).
`COCCOC(=O)N1C(=O)[C@@]2(c3cc(C#Cc4ccc(OC)cc4)ccc31)[C@H](C(=O)N1CCCCCCC1)[C@H]1C(=O)O[C@H](c3ccccc3)[C@H](c3ccccc3)N1[C@@H]2c1ccc(OCCO)cc1`: the results for the composite z-score (in assay [1]; in the assay with XIP peptide (Xip251-270)) were 2.79 (inactive) and 0.635, respectively. Further, the z-score in assay [2] is -2; in assay [3], -15.8 (active); in assay [4], -0.442 (inactive); in assay [5] it was -0.617 (inactive).
For the compound `C=CCC(OC(C)=O)[C@@H]1[C@@H](N(Cc2ccc(-c3ccccc3)cc2)C(=O)Cc2ccc(F)cc2)c2cc(OCCCO)ccc2N1C(=O)c1ccc(-c2ccccc2)cc1` (stereo partly specified), the composite z-score in assay [1] was -0.142 (inactive); in the assay on XIP peptide (Xip251-270) it was 0.166. The z-score in assay [2] is -1.9; in assay [3], -0.778 (inactive); in assay [4] it was -0.517 (inactive); in assay [5] it was -0.285 (inactive).
With `COCCOC(=O)N1C(=O)[C@@]2(c3cc(C#CCCO)ccc31)[C@H](C(=O)N1CCc3cc(OC)c(OC)cc3C1)[C@H]1C(=O)O[C@H](c3ccccc3)[C@H](c3ccccc3)N1[C@@H]2c1ccc(O)cc1`, the values for the composite z-score (in assay [1]; in the assay on XIP peptide (Xip251-270)) were 1.55 (inactive) and 0.798, respectively. The z-score in assay [2] is -0.439; in assay [3] it was -2.01 (inactive); in assay [4] it was -0.463 (inactive); in assay [5], -0.656 (inactive).
For `CN1C(=O)[C@]2(Cc3ccccc3)N=C(c3ccc(OCCCO)cc3)O[C@@H]2c2ccccc21`, the values for the composite z-score (in assay [1]; in the assay with XIP peptide (Xip251-270)) were 0.97 (inactive) and 0.818, respectively. The z-score was -2.3 in assay [2], -4.54 (inactive) in assay [3], -0.276 (inactive) in assay [4] and 0.0593 (inactive) in assay [5].
In the case of `COc1ccc(C(O)C2C=CC3C(=O)N(C)C(=O)C3N2N2CCCCC2)c2ccccc12` (stereo unspecified), the composite z-score in assay [1] is 0.591 (inactive); in the assay with XIP peptide (Xip251-270), 0.637. In addition, the z-score in assay [2] is -0.179; in assay [3], -4.89 (inactive); in assay [4], 0.294 (inactive); in assay [5], 0.312 (inactive).
On to `CC(C)(C)C(=O)N[C@@H](c1ccc(Cl)cc1)[C@]1(C)C[C@H]1C1CCCCC1`, for which the composite z-score was 0.398 (inactive) in assay [1] and 0.837 with XIP peptide (Xip251-270). Also, the z-score in assay [2] was -0.827; in assay [3] it was 2.32 (inactive); in assay [4], -1.19 (inactive); in assay [5], -0.627 (inactive).
`CC(C)(C)OC(=O)CC[C@@]12N=C(c3ccc(OCCCO)cc3)O[C@@H]1c1ccccc1N(CCS(=O)(=O)c1ccccc1)C2=O`: the values for the composite z-score (in assay [1]; in the assay on XIP peptide (Xip251-270)) were -0.204 (inactive) and 0.569, respectively. The z-score in assay [2] was -1.7; in assay [3], -3.42 (inactive); in assay [4], -0.739 (inactive); in assay [5] it was -0.767 (inactive).
As for `CN(C)CCCNC(=O)[C@@]1(c2ccc([N+](=O)[O-])cc2)CC(=O)N(C2CCCCC2)[C@@H]1c1ccc(CO)cc1I`, the composite z-score was -0.117 (inactive) in assay [1] and 0.248 in the assay with XIP peptide (Xip251-270). For the same compound, the z-score was -2.17 in assay [2], 0.362 (inactive) in assay [3], -0.227 (inactive) in assay [4] and -0.413 (inactive) in assay [5].
As to `COCCOC(=O)N1C(=O)[C@@]2(c3ccccc31)[C@H](c1ccc(O)cc1)N1[C@H](c3ccccc3)[C@H](c3ccccc3)OC(=O)[C@H]1[C@@H]2C(=O)NC[C@H](O)c1ccccc1`, the results for the composite z-score (in assay [1]; with XIP peptide (Xip251-270)) were 2.15 (inactive) and 0.837, respectively. The z-score was -0.682 in assay [2], -5.58 (inactive) in assay [3], -0.229 (inactive) in assay [4] and -0.211 (inactive) in assay [5].
For the compound `CN(C)CCCNC(=O)[C@@]1(C)c2ccccc2C(=O)N(Cc2cc(F)cc(C(F)(F)F)c2)[C@H]1c1ccc(CO)cc1`, the values for the composite z-score (in assay [1]; in the assay with XIP peptide (Xip251-270)) were -0.55 (inactive) and -0.114, respectively. In addition, the z-score is -0.809 in assay [2], -2.15 (inactive) in assay [3], 0.0595 (inactive) in assay [4] and 0.121 (inactive) in assay [5].
On to `CCN(CC)c1ccc(N2CC=CC34O[C@@H]5/C=C\CCCOC(=O)C5[C@H]3C(=O)N(CCO)[C@@H]4C2=O)cc1` (stereo partly specified), for which the composite z-score was 0.482 (inactive) in assay [1] and 0.643 in the assay on XIP peptide (Xip251-270). The z-score in assay [2] is -1.52; in assay [3], -5.79 (inactive); in assay [4] it was 0.225 (inactive); in assay [5] it was 0.161 (inactive).

The record behind these values is PubChem BioAssay.
